Experimental data from PubChem BioAssay AID488890 (Southern Research Specialized Biocontainment Screening …, 2010).
Hit rate of the full screen: of about 320,000 compounds, about 1,300 (0.41%) were called active. About 3% were inconclusive and are not listed. The rule behind the calls is not given here. Only a sample is shown. Measured potencies and affinities stand elsewhere.

Test: growth inhibition of non-replicating M. tuberculosis (AID 488890);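 note: plate controls were DMSO cells for no effect and high antibiotic wells for full effect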
Conditions: Mycobacterium tuberculosis non-replicating, at 25 µM, stronger effect = higher value

Structure (SMILES)	inhibition
O=C(C1CCCN(S(=O)(=O)c2ccc(Br)cc2)C1)N1CCOCC1 (configuration not stated)	-4.37%
COCCn1cnc2c1c(=O)[nH]c(=O)n2Cc1ccccc1	-2.83%
N#Cc1c[nH]n2c(=O)c3c(nc12)CCC3	-2.17%
Cc1[nH]n2c(=O)c3c(nc2c1-c1cccc2ccccc12)CCC3	61.6%
O=c1c2c(nc3c(-c4cccc(Br)c4)c[nH]n13)CCCC2	76.9%
Cc1[nH]n2c(=O)c3c(nc2c1-c1ccc(F)cc1)CCCC3	18.2%
Cc1ccc(S(=O)(=O)/N=C(/Nc2ccc(F)cc2F)c2ccc(F)cc2)cc1	-16.3%
CC(Oc1ccc(Cl)cc1Cl)C(=O)Nc1ncccn1 (configuration not stated)	61.7%
Cc1cccc(C)c1OC(=O)CCN1C(=O)C2C3C=CC(C4CC34)C2C1=O (configuration not stated)	67.5%
Cc1ccc(SCC(=O)NCC2COc3ccccc3O2)cc1 (configuration not stated)	29.9%
CCS(=O)(=O)CCSc1nc2ccccc2o1	-14.9%
c1ccc2oc(CCc3nc4ccccc4o3)nc2c1	-3.04%
C/C(O)=C/c1nc2ccccc2[nH]c1=O	1.47%
Cc1ccc2oc(=O)c(/C=C(\O)CC(C)C)nc2c1	-17.2%
CC(C)(C)/C(O)=C/c1nc2ccccc2[nH]c1=O	-2.24%
Cc1ccc2oc(=O)c(/C=C(\O)C(C)(C)C)nc2c1	-1%
Cc1ccc(C(=O)CN2C(=O)NC3(CCCCCC3)C2=O)c(C)c1	-9.85%
CCOc1ccc(-c2nnc3sc(COc4ccc(Cl)cc4)nn23)cc1	-1.47%
CS(=O)(=O)Nc1cccc(C2=NN(C(=O)c3ccccc3Cl)C(c3ccccc3O)C2)c1 (configuration not stated)	30.8%
CC1CCN(S(=O)(=O)c2cccc(C(N)=O)c2)CC1	0.16%
CCn1c(CCCCc2n[nH]c(=S)n2CC)n[nH]c1=S	-11.8%
CC(=O)Nc1ccc(NC(=O)C2CCN(C(=O)NC3CCCCC3)CC2)cc1	-3.9%
Cn1nc(C(=O)NNC(=O)C2CSC3(C)CCC(=O)N23)c2ccccc2c1=O (configuration not stated)	-11.1%
Cc1ccc2[nH]c(C)c(CCNC(=O)c3c(N)no[n+]3[O-])c2c1	28.6%

Structure (SMILES)	inhibition
O=C(NCCCn1ccnc1)c1cc2cc([N+](=O)[O-])ccc2oc1=O	-4.48%
COC(=O)c1ccc(-c2csc(NC(=O)C3=COCCO3)n2)cc1	34.1%
CC(C)NC(=O)c1cc(=O)n(C)c(=O)n1C	1.53%
Cc1nn(C)c(Oc2ccc(Cl)cc2)c1C(=O)O	5.18%
O=S(=O)([N-]c1nc2ccccc2nc1-n1cc[n+](Cc2ccccc2)c1)c1ccc(Br)cc1	8.51%
Cc1cccn2c(=O)c3cc(C(=O)N4CC(C)CC(C)C4)sc3nc12 (configuration not stated)	0.79%
Cn1c(=O)[nH]c(=O)c2c1nc(N)n2Cc1ccccc1	-16.3%
Cc1cc(C)n(-c2nc3c(c(=O)[nH]c(=O)n3C)n2CC(C)C)n1	0.87%
CSc1nc2c(c(=O)[nH]c(=O)n2C)n1Cc1ccccc1	4.61%
CC(C)Cn1c(NCCN(C)C)nc2c1c(=O)[nH]c(=O)n2C	-11.4%
O=C(Nc1nnc(S(=O)(=O)N2CCCC2)s1)c1cccc([N+](=O)[O-])c1	43.7%
NC(=O)c1ccc[n+](Cc2ccccc2)c1	-8.91%
CC(C)(C)C1CCC(C(=O)Nc2ccccc2)CC1 (configuration not stated)	77.8%
CCN1CCCC1CNC(=S)Nc1ccc(C(C)=O)cc1 (configuration not stated)	16.8%
COc1cc(/C=C2\SC(c3ccc(C)cc3)=NC2=O)cc(OC)c1OC	16.6%
COc1cc(/C=C2\N=C(C)OC2=O)cc(OC)c1OC	-3.11%
CCCC1CC(C)(C(=O)CSc2n[nH]c(-c3ccccc3)n2)OC1=O (configuration not stated)	-9.58%
CCOc1nc2ccccc2cc1/C=C/C(=O)O	16.5%
O=C1CC(N2CCSCC2)C(=O)N1c1ccccc1 (configuration not stated)	17.6%
Cc1ccc(N2C(=O)CC(N3CCSCC3)C2=O)c(C)c1 (configuration not stated)	66.2%
COc1ccc(C(=O)O/N=C(/c2cccs2)C(C)(C)C)cc1	35.7%
COc1ccc(-c2nnc(NC(=O)Cc3ccccc3)s2)c(OC)c1	6.43%
O=C(Nc1nncs1)c1cc2c(s1)CCC2	2%
O=C(Nc1nc(-c2ccncc2)cs1)c1ccco1	-9.61%

Structure (SMILES)	inhibition
COc1ccc(CCNc2nc(-c3ccncc3)cs2)cc1OC	15.7%
O=C(CCS(=O)(=O)c1ccccc1)Nc1nc(-c2cccs2)cs1	75.7%
O=C(CCS(=O)(=O)c1ccccc1)Nc1nc(-c2ccc(F)cc2)cs1	0.28%
O=C(Nc1nc(-c2ccccc2)cs1)c1ccco1	11.8%
Cc1cccc(Nc2nc(-c3cccs3)cs2)n1	3.92%
COc1ccc(CCNc2nc(-c3cccnc3)cs2)cc1OC	-6.11%
Cc1cccc(Nc2nc(-c3ccc(F)cc3)cs2)n1	18.9%
O=C1CC(/C=C/c2ccc([N+](=O)[O-])cc2)=Nc2ccccc2N1	30.3%
Cc1ccc(C)c(N2N=C(C(=O)O)CCC2=O)c1	-0.55%
Cc1cc(N2CCN(c3ccccc3)CC2)n2nnnc2n1	-6.03%
O=C(c1nc2ccccn2c1CNCCCn1nnc2ccccc21)N1CCOCC1	-59.9%
O=C(CSc1nnc(-c2ccncc2)o1)Nc1ccccc1Cl	-10.3%
Cc1cc(C)cc(N(CCC#N)C(=O)CSc2ncnc3sccc23)c1	7.69%
Cc1ccc(C(=O)N[C@H](C(=O)N2CCN(c3ccccc3F)CC2)C(C)C)cc1	9.21%
COc1ccc2cc(C(=O)C3CCCN(C(=O)c4snnc4C)C3)ccc2c1 (configuration not stated)	16.9%
O=C(O)c1ccc2noc(-c3ccccc3)c2c1	26.3%
COc1ccc(CNC(=O)CN(C(=O)CCC(=O)Nc2ccccn2)c2ccccc2OC)cc1	10.4%
c1ccc(-c2csc(Nc3cccnc3)n2)nc1	24.5%
c1ccc(Nc2nc(-c3ccncc3)cs2)cc1	0.69%
CC(C)(C)[C@H](N)C(=O)N[C@H]1CCC2C3CC=C4C[C@@H](O)CC[C@]4(C)C3CC[C@@]21C (some centres not stated)	67.1%
CC(C)OC(=O)c1cc(C(=O)c2cc(Br)ccc2O)coc1=N	76.9%
COC(=O)c1cc(C(=O)c2cc(Cl)ccc2O)coc1=N	36%
CC(=O)Nc1nnc(-c2ccco2)o1	4.52%
O=C(Cc1ccccc1)Nc1nnc(-c2ccco2)o1	-4.54%

Structure (SMILES)	inhibition
Cc1ccccc1C(=O)Nc1nnc(-c2ccco2)s1	-20.8%
COc1cc(OC)cc(-c2nnc(NC(=O)CCS(=O)(=O)c3ccccc3)o2)c1	78.9%
CCCCN(C(=O)CSCC(=O)Nc1ccc(OC)cc1)c1c(N)n(Cc2ccccc2)c(=O)[nH]c1=O	33%
Cc1ccc[n+](CC(=O)Nc2nc3ccccc3s2)c1	2.08%
CN(C(=O)CN1CC=C(c2ccccc2)CC1)c1c(N)n(Cc2ccccc2)c(=O)[nH]c1=O	8.33%
CN(C(=O)COC(=O)Cc1c(Cl)cccc1Cl)C1CCS(=O)(=O)C1 (configuration not stated)	-4.22%
CCC(=O)Nc1ccc2ccccc2c1	14.1%
CCCCCC(=O)Nc1ccc2ccccc2c1	58.5%
CCCCn1c(N)c(N(Cc2ccccc2OC)C(=O)c2ccc(N3CCCC3=O)cc2)c(=O)[nH]c1=O	18.9%
N#CCSc1ncccc1-c1nc2ccccc2[nH]1	-0.28%
COc1ccc(Nc2cccccc2=O)cc1	3.01%
Cc1ccc(Nc2cccccc2=O)cc1	16.8%
c1ccc(Nc2ccccc2)cc1	6.24%
Nc1ccccc1Nc1cccc(C(F)(F)F)c1	47%
c1ccc(Nc2cccc3c(Nc4ccccc4)cccc23)cc1	42.5%
Nc1cccc(Nc2ccccc2)c1	2.41%
COc1ccc(Nc2ccccc2C(=O)O)cc1	3.87%
Cc1ccc(Nc2ccccc2)cc1	1.99%
Cn1nc(C(=O)NNC(=O)c2cccc(Cl)c2)ccc1=O	1.12%
O=S(=O)(NC1=NCCCCC1)c1cc(F)ccc1F	-1.39%
CC1(C)Oc2ccc(C(=O)N/N=C/c3ccc(O)cc3)cc2NC1=O	4.72%
CC(Sc1n[nH]c(N)n1)C(=O)Nc1cccc2ccccc12 (configuration not stated)	11%
Cc1nn(-c2ccccc2)c(C)c1/C=N/NC(=O)c1cc(-c2cccs2)[nH]n1	47.5%
O=C(Nc1cccc(Br)c1)c1ccc2nc(N3C(=O)CCC3=O)sc2c1	3.99%

Structure (SMILES)	inhibition
Nc1c(C(=O)c2ccccc2)sc(Nc2ccccc2)c1S(=O)(=O)c1ccccc1	12.2%
COCCCC1CCN(C(=O)C2CCC(=O)N(C3CCCC3)C2)CC1 (configuration not stated)	-6.84%
CCNc1nc(=S)nc(NC(C)C)[nH]1	-23%
CC(=O)Nc1ccc(C(=O)OCc2ccc(F)cc2Cl)cc1	50%
COc1ccc(NC(=O)/C(C#N)=C/c2c(C)nn(-c3ccc(F)cc3)c2Cl)cc1OC	9.54%
CCN(CC)S(=O)(=O)c1ccc(N2CC(C(=O)NCCc3ccc(Cl)cc3)CC2=O)cc1 (configuration not stated)	28.6%
O=C(N/N=C/c1ccc(F)cc1)c1c(O)c2ccccc2[nH]c1=O	25.9%
O=C(N/N=C/c1ccccc1)c1c(O)c2ccccc2[nH]c1=O	58.7%
Cc1ccc(NC(=S)N(CCCN2CCOCC2)Cc2cccnc2)cc1C	-0.2%
CSCCC(NC(=O)OCc1ccccc1)C(=O)O (configuration not stated)	-8.32%
Cc1ccc(SCC(=O)c2cc(C)c(O)c(C)c2)cc1	0.12%
O=c1cc(-c2ccccc2Cl)oc2cccc(O)c12	-8.34%
Nc1ccc(O)c2c(=O)cc(-c3ccccc3Cl)oc12	-0.68%
O=c1cc(-c2ccccc2Cl)oc2c(Br)ccc(O)c12	-2.73%
Nc1ccc2oc(-c3ccccc3Cl)cc(=O)c2c1O	-0.76%
COc1ccc(-c2[nH]nc3c2C(c2ccc(OC(=O)N4CCOCC4)cc2)C(C#N)=C(N)O3)cc1 (configuration not stated)	13.2%
CCc1cccc(C)c1NC(=O)CN(C)Cc1ccccc1F	23.6%
C[C@H](CO)N1C[C@H](C)[C@@H](CN(C)C(=O)Nc2ccc(C(F)(F)F)cc2)Oc2c(NC(=O)Nc3ccccc3)cccc2C1=O	32.4%
Cc1ccc(OCCCCN2CCC(C)CC2)c(Br)c1	49.3%
CC1CCN(CCCOc2ccc(Br)cc2Cl)CC1	33.5%
Cc1ccc(C)c(NC(=S)NCCc2c[nH]c3ccccc23)c1	67%
